Test [1] concerns the target Phospholipid hydroperoxide glutathione peroxidase GPX4 (Homo sapiens) (UniProt P36969). The experiment in a line: Primary qHTS Assay for Inhibitors of Recombinant Selenoprotein Glutathione Peroxidase 4 (GPX4) (AID 1845192). Further: nearly all actives have a fitted effect of over 65% in size. On activity change, negative = inhibition: on the % scale 0 is the no-effect control and ±100 the full control effect. Particulars: recombinant GPX4, GR-coupled NADPH fluorescence, 15 min; series mostly up to 27.8 µM. In short, it runs like this:
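GR-coupled assay: recombinant GPX4 preincubated 30 min with compound at room temperature; final 200 nM GPX4, 1 mM GSH, 0.5 mM cumene hydroperoxide, 0.5 mM NADPH, 100 nM GR, 0.01% BSA, pH 7.5 Tris. NADPH fluorescence (340/450 nm) read at 0 and 15 min.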

Test [2] concerns the target Luciferin 4-monooxygenase (Photinus pyralis) (UniProt P08659). The experiment in a line: Primary firefly luciferase (FLuc) qHTS assay for identification of artifact compounds. (AID 1845220). Further: nearly all actives have a fitted effect of over 60% in size.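 On activity change, negative = inhibition: plate controls were DMSO vehicle for no effect and no enzyme for full effect.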 Particulars: purified firefly luciferase, luminescence, 5 min; series mostly up to 54.1 µM. The essentials: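 Titrated compounds were incubated 15 min at RT, protected from light, with luciferin and ATP at 10 uM; reaction started with 10 nM FLuc, luminescence imaged at 5 min, and concentration-response fitted by Hill equation.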

Test [3] can be described thus: Primary fluorescence-based thiol-reactive (MSTI) qHTS assay for identification of artifact compounds. (AID 1845221). Further: nearly all actives have a fitted effect of over 65% in size. Further: potency means the concentration at half of the fitted maximal effect.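 On activity change, negative = thiol reactive: thiol-reactive compounds lower the probe fluorescence signal.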 Particulars: MSTI thiol-reactivity probe, 1 h; series mostly up to 53.8 µM. The essentials:
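A multi-concentration qHTS design tested compounds against 4 uM MSTI, pH 7.4 phosphate-buffered saline. Plates were protected from light for 1 h at room temperature before imaging fluorescence.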

Unmarked numbers belong to inactive results. Inconclusive results are not listed. Activity calls are given as the source filed them. The call rests on the fitted dose curve; in most records, active means well fitted curve in the direction sought with a large enough effect; inconclusive means small, poorly fitted or top-dose-only effect, or another doubt; inactive means no such curve, though single readings can be large; an effect the other way counts as inactive or inconclusive.

These results are taken from PubChem BioAssay (NCATS).

Phospholipid hydroperoxide glutathione peroxidase GPX4 (Homo sapiens), sequence (P36969 whole entry, looked up): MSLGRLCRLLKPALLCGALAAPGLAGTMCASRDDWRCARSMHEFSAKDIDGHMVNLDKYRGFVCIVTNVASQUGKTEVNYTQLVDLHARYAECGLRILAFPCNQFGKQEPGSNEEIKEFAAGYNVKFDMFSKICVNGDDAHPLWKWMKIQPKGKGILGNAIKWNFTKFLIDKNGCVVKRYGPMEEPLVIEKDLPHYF

For the molecule `CC1(C)Oc2ncnc(N)c2N=C1c1ccc(C2CCC(CC(=O)O)CC2)cc1` (stereo not drawn), the Potency entry in test [1], in test [2] and in test [3] was “inactive” each time.

For the molecule `COC(=O)C1=CO[C@@H](O[C@@H]2O[C@H](CO)[C@@H](O)[C@H](O)[C@H]2O)C2C1CC(O)C2C` (stereo partly drawn), the Potency result in test [1], in test [2] and in test [3] was “inactive” throughout.

`CC1=C(C)C(=O)OC(C(C)C2C(O)CC3C4C5OC5C5(O)CC(OC6OC(CO)C(OC7OC(C)C(O)C(O)C7O)C(O)C6O)CC(O)C5(C)C4CCC32C)C1` (stereo not drawn): the Potency entry in test [1], in test [2] and in test [3] was “inactive” each time.

For `CCOC(=O)C(CCc1ccccc1)NC1CCCN2CCCC(C(=O)O)N2C1=O` (stereo not drawn), the Potency result in test [1], in test [2] and in test [3] was “inactive” each time.

Take `O=C(O)CCc1ccc(NCc2cccc3c2CCCN3CCOc2ccccc2)cc1F`: the Potency result in test [1] and in test [2] was “inactive” throughout. The Potency in test [3] is 1.5 µM (active).

For the molecule `CCCCS(=O)(=O)NC(Cc1ccc(OCCCCC2CCNCC2)cc1)C(=O)O` (stereo not drawn), the Potency result in test [1], in test [2] and in test [3] was “inactive” in each case.

Regarding `COc1cc(C)c(C(=O)OC2C(C)OC(OC3CCC(C)C4C3C=C(C)C3/C(C)=C\CC/C(C)=C/C5(C)C=C(C(=O)O)C(C)CC56OC(=O)/C(=C(\O)C34C)C6=O)C(O)C2O)c(OC)c1` (stereo not drawn), the Potency entry in test [1] was “inactive”. Further, the activity change, negative = inhibition in test [2] is 1.3% [at 11.6 µM]. The activity change, negative = thiol reactive in test [3] is 142% [at 11.5 µM].

Regarding `CC(C)C1CCC(C(=O)N[C@@H](Cc2ccccc2)C(=O)O)CC1` (stereo partly drawn), the Potency result in test [1], in test [2] and in test [3] was “inactive” in each case.

For `NC(Cc1c[nH]c2ccc(O)cc12)C(=O)O` (stereo not drawn), the Potency result in test [1] and in test [2] was “inactive” in each case. Also, the Potency in test [3] is 16.8 µM (active).

For `CCOc1ccc(-c2nn3ncccc3c2-c2ccc(S(C)(=O)=O)cc2)cc1`, the Potency result in test [1], in test [2] and in test [3] was “inactive” in each case.

Consider `CC(=C\C(C)O)/C=C(\C)C(=O)CC1CC(CC(N)=O)CC(=O)O1` (stereo not drawn), for which the Potency entry in test [1], in test [2] and in test [3] was “inactive” in each case.

For the molecule `O=C(NC1CCN(CC(F)(F)F)CC1)c1ccc(-c2cccc(F)c2)nc1`, the Potency entry in test [1] and in test [3] was “inactive” in each case.

Regarding `Cc1ccccc1N1CCN(S(=O)(=O)C[C@]23CC[C@H](C[C@@H]2NC(=O)[C@@H](N)CCS(C)(=O)=O)C3(C)C)CC1`, the Potency result in test [1], in test [2] and in test [3] was “inactive” in each case.

In the case of `COc1cccc(CN(C(=O)CC(C)(C)C)C2CC(C(=O)N3CCNCC3)N(Cc3ccc4c(c3)OCO4)C2)c1` (stereo not drawn), the Potency entry in test [1] and in test [3] was “inactive” throughout.

Take `Cc1ccc2[nH]c(=O)c(C3=NN(C(=O)CCC(=O)O)C(c4ccc(Br)cc4)C3)c(-c3ccccc3)c2c1` (stereo not drawn): the Potency entry in test [1], in test [2] and in test [3] was “inactive” in each case.

Regarding `O=C(O)c1ccnc2cc(-c3nc4ccccc4n3CCN3CCCCC3)sc12`, the Potency entry in test [2] and in test [3] was “inactive” in each case.

For the molecule `Cc1cc(OCCN2CCOCC2)nn1-c1ccc2ccccc2c1`, the Potency result in test [1], in test [2] and in test [3] was “inactive” throughout.
